Experiment in all cases: DAPPL (digital affinity profiling via proximity ligation, sequencing); 10 mM Tris-HCl pH 7.5, 50 mM NaCl, 1 mM DTT, 4% glycerol, room temperature, 30 min; GST-TFs on glutathione beads, 16-mer random dsDNA library, 0.1% formaldehyde crosslink after washing; high values mean tight binding
The target of one assay is T1, FEV (Homo sapiens, UniProt Q99581 1-238).
T1 sequence: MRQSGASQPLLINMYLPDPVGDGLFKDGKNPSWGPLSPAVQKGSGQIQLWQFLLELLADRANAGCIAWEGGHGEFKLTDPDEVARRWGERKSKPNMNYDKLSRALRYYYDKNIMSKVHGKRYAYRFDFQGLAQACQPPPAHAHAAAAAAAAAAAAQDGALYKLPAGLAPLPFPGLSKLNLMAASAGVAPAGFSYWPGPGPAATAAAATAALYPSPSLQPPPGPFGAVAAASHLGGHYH
The settings on record: protein: recombinant; tags: N-terminal GST; dsDNA, one strand shown. In a few lines:
(§1)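 Binding signal is defined as a hexamer's read frequency for one factor over its frequency for the tag-only sample. To obtain reads, GST-fused human transcription factors were expressed in yeast, captured on glutathione beads, barcoded with DNA and pooled with that sample. Pools met 200 nmole of a 16-mer random double-stranded DNA library in Tris/NaCl/DTT/glycerol buffer for 30 min at room temperature before washing, 0.1% formaldehyde crosslinking, proximity ligation (BsaI/T4 ligase, 1 h, 37 °C), PCR and Illumina NextSeq500 sequencing.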

For the next assay, the target named is ETV5 (Homo sapiens, UniProt P41161 1-510). The settings on record: protein: recombinant; tags: N-terminal GST; dsDNA, one strand shown. In a few lines: as §1
Chain of ETV5 (P41161 whole entry): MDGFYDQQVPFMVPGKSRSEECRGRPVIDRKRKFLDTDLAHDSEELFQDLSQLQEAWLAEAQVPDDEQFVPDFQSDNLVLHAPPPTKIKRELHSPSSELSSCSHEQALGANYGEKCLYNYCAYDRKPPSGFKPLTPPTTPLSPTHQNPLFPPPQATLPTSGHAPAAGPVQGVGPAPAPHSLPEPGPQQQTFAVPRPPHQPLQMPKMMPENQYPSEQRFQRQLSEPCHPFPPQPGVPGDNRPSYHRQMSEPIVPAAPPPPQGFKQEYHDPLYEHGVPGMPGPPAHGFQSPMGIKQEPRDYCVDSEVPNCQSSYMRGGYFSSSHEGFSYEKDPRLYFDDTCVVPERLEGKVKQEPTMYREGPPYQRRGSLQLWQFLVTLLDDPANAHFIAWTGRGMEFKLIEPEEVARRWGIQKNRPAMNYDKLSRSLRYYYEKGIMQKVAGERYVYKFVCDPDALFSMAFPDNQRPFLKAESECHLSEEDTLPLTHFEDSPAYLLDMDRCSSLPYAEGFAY
The target in another assay is HSF1 (Homo sapiens, UniProt Q00613 1-529). The settings on record: protein: recombinant; tags: N-terminal GST; chain copies: 3; dsDNA, one strand shown. In a few lines: as §1
Chain of HSF1 (Q00613 whole entry): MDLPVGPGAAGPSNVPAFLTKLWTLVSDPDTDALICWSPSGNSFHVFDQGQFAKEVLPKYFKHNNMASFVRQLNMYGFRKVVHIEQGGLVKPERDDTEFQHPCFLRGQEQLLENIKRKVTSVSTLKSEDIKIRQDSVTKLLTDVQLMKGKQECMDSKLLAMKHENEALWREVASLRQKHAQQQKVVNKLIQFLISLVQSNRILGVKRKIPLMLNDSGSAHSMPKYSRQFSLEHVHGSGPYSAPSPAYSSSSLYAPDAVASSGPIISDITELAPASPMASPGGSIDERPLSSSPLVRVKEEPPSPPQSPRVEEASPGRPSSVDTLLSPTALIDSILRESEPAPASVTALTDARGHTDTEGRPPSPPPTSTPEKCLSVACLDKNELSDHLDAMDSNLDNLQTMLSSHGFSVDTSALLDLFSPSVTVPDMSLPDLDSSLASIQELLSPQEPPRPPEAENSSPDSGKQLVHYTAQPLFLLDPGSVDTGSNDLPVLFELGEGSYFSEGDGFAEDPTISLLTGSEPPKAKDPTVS
Another assay has as its target T2, SPIC (Homo sapiens, UniProt Q8N5J4 1-248).
T2 sequence: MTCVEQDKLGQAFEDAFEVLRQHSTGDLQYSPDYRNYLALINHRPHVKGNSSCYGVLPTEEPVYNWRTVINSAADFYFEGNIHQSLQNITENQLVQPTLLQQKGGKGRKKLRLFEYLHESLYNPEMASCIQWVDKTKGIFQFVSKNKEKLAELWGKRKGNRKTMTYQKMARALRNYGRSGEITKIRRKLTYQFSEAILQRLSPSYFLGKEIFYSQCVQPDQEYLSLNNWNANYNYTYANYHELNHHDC
The settings on record: protein: recombinant; tags: N-terminal GST; dsDNA, one strand shown. In a few lines:
as §1

The next assay concerns the target ELF4 (Homo sapiens, UniProt Q99607 1-663). The settings on record: protein: recombinant; tags: N-terminal GST; dsDNA, one strand shown. In a few lines: as §1
The next assay deals with T3, ELK4 (Homo sapiens, UniProt P28324-2 1-405).
T3 sequence: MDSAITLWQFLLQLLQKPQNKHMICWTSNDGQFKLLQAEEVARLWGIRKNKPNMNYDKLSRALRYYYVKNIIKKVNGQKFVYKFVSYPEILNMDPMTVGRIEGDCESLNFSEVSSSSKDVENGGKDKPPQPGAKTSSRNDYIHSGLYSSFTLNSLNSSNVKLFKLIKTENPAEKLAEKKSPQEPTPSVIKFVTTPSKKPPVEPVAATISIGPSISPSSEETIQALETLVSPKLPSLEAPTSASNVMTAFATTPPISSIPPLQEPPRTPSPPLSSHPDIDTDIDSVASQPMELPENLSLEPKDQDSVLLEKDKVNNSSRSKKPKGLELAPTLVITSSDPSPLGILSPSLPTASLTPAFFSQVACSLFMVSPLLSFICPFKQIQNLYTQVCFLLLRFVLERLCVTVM
The settings on record: protein: recombinant; tags: N-terminal GST; dsDNA, one strand shown. In a few lines: as §1

For a further assay, the target named is T4, ETV2 (Homo sapiens, UniProt O00321 1-342).
T4 sequence: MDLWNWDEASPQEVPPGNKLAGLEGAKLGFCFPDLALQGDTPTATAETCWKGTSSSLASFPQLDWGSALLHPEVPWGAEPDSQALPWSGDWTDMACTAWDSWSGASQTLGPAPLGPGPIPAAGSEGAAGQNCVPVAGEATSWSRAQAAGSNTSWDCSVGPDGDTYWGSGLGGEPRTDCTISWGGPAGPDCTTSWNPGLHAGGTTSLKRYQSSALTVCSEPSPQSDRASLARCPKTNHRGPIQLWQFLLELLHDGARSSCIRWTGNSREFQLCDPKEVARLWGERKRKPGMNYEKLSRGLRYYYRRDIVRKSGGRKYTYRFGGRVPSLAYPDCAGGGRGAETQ
The settings on record: protein: recombinant; tags: N-terminal GST; dsDNA, one strand shown. In a few lines: as §1

In a further assay the target is T5, ELF3 (Homo sapiens, UniProt P78545 1-371).
T5 sequence: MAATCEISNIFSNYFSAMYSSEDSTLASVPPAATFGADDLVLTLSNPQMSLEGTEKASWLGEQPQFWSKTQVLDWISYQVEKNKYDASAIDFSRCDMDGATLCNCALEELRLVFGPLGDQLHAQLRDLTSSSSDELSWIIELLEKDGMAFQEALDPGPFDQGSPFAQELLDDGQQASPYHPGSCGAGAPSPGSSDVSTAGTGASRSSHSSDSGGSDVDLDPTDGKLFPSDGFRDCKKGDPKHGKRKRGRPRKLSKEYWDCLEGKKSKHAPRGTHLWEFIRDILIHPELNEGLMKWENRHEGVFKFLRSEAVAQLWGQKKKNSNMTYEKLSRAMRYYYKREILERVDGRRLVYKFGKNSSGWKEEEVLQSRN
The settings on record: protein: recombinant; tags: N-terminal GST; dsDNA, one strand shown. In a few lines: as §1

The next assay concerns the target CRX (Homo sapiens, UniProt O43186 1-299). The conditions noted are these: protein: recombinant; tags: N-terminal GST; dsDNA, one strand shown. In a few lines:
as §1

For the next assay, the target named is ETV1 (Homo sapiens, UniProt P50549 1-477). The conditions noted are these: protein: recombinant; tags: N-terminal GST; dsDNA, one strand shown. In a few lines:
as §1

A further assay has as its target T6, ERF (Homo sapiens, UniProt P50548 1-548).
T6 sequence: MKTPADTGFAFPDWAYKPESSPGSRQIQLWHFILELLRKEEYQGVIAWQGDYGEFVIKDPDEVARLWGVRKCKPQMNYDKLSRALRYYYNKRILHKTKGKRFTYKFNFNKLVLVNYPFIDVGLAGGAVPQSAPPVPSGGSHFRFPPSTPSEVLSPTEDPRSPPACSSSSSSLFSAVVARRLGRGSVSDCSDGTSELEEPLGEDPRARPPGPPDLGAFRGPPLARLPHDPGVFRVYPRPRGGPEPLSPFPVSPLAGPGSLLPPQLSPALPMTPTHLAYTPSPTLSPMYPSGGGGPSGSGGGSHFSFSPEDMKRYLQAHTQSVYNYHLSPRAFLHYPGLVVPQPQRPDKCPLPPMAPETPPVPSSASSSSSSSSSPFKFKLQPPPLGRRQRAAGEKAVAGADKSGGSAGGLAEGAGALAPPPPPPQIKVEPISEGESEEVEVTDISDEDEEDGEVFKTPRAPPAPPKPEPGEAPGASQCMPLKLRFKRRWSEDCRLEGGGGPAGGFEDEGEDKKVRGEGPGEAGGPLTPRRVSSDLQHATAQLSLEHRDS
The conditions noted are these: protein: recombinant; tags: N-terminal GST; dsDNA, one strand shown. In a few lines:
as §1

A further assay addresses T7, ETV3L (Homo sapiens, UniProt Q6ZN32 1-361).
T7 sequence: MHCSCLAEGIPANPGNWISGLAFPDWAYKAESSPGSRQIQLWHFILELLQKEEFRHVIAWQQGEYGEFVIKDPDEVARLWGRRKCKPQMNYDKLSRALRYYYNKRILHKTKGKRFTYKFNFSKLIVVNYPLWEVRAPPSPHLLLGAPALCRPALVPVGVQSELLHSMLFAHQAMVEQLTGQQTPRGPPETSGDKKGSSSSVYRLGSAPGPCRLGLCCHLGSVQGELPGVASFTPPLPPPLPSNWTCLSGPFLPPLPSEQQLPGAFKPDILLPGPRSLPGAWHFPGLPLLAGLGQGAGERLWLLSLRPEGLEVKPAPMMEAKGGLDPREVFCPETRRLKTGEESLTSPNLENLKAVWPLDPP
The conditions noted are these: protein: recombinant; tags: N-terminal GST; dsDNA, one strand shown. In a few lines: as §1

The next assay concerns the target T8, ETS2 (Homo sapiens, UniProt P15036 1-469).
T8 sequence: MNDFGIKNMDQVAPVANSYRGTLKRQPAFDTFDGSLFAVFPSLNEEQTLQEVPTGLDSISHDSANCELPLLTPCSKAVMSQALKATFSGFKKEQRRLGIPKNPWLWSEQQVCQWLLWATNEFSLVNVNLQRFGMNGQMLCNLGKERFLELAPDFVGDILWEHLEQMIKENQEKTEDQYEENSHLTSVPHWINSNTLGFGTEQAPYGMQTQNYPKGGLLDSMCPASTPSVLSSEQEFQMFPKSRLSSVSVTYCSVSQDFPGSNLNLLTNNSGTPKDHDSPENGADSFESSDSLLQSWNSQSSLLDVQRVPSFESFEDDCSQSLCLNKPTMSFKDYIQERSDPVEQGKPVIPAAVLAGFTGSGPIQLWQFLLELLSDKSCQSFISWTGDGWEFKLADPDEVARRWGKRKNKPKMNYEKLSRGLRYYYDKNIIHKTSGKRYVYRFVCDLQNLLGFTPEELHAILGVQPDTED
The settings on record: protein: recombinant; tags: N-terminal GST; dsDNA, one strand shown. In a few lines:
as §1

The target in a further assay is T9, SPDEF (Homo sapiens, UniProt O95238 1-335).
T9 sequence: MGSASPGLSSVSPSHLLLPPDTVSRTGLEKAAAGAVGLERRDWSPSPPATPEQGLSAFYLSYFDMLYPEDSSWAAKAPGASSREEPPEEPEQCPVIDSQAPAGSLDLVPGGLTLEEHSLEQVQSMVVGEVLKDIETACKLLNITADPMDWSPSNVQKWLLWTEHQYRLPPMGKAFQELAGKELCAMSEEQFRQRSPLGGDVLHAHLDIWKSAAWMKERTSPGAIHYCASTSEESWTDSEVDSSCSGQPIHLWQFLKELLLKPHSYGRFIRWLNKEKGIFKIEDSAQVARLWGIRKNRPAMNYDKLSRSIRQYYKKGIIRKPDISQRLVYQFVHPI
The settings on record: protein: recombinant; tags: N-terminal GST; dsDNA, one strand shown. In a few lines:
as §1

Another assay has as its target T10, ETV7 (Homo sapiens, UniProt Q9Y603 1-341).
T10 sequence: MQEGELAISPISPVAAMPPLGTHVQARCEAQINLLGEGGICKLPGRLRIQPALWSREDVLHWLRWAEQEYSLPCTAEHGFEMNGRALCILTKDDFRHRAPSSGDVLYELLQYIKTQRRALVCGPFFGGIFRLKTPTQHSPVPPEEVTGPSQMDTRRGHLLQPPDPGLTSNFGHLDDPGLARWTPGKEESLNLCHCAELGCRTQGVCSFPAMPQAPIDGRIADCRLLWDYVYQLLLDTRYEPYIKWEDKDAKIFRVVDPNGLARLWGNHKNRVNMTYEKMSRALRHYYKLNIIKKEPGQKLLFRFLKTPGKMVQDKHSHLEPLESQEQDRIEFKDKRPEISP
The conditions noted are these: protein: recombinant; tags: N-terminal GST; dsDNA, one strand shown. In a few lines: as §1

The next assay addresses T11, ELF5 (Homo sapiens, UniProt Q9UKW6-2 1-255).
T11 sequence: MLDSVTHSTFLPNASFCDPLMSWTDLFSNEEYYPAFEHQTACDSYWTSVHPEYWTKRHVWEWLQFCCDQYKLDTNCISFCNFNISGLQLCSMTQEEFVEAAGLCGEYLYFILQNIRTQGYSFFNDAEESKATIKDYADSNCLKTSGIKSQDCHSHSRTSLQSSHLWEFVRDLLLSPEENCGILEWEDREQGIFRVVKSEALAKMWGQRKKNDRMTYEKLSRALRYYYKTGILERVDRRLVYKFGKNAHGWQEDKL
The conditions noted are these: protein: recombinant; tags: N-terminal GST; dsDNA, one strand shown. In a few lines:
as §1

The target in a further assay is T12, ETV3 (Homo sapiens, UniProt P41162-2 1-143).
T12 sequence: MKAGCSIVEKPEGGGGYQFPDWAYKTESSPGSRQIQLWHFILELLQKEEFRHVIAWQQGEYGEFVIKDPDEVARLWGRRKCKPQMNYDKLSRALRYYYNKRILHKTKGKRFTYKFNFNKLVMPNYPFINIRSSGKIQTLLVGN
The settings on record: protein: recombinant; tags: N-terminal GST; dsDNA, one strand shown. In a few lines:
as §1

A further assay has as its target ETV6 (Homo sapiens, UniProt P41212 1-452). The conditions noted are these: protein: recombinant; tags: N-terminal GST; dsDNA, one strand shown. In a few lines:
as §1

Chain of ETV6 (P41212 whole entry): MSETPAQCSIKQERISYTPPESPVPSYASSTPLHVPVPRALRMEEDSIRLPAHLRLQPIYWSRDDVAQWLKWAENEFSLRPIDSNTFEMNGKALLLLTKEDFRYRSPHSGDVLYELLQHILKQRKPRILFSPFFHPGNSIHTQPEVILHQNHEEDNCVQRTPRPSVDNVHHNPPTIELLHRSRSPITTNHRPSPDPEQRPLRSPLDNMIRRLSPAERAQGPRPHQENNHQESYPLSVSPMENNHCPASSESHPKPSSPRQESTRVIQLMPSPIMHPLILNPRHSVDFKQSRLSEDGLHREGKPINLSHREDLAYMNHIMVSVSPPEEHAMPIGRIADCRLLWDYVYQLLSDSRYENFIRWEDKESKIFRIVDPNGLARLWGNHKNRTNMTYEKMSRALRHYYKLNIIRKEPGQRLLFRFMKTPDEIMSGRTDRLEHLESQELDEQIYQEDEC
Chain of ETV1 (P50549 whole entry): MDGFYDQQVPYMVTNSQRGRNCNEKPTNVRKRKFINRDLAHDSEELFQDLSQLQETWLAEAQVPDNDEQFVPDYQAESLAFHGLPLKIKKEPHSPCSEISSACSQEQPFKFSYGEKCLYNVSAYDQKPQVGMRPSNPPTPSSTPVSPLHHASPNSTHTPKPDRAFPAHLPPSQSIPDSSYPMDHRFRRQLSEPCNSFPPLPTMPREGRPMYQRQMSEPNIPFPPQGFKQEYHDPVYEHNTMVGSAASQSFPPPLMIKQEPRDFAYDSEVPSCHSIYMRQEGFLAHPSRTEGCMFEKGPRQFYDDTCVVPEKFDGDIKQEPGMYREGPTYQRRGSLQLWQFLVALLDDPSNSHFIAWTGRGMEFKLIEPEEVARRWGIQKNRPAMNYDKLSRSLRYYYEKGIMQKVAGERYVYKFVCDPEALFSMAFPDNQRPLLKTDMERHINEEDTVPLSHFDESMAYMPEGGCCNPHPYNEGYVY
Chain of ELF4 (Q99607 whole entry): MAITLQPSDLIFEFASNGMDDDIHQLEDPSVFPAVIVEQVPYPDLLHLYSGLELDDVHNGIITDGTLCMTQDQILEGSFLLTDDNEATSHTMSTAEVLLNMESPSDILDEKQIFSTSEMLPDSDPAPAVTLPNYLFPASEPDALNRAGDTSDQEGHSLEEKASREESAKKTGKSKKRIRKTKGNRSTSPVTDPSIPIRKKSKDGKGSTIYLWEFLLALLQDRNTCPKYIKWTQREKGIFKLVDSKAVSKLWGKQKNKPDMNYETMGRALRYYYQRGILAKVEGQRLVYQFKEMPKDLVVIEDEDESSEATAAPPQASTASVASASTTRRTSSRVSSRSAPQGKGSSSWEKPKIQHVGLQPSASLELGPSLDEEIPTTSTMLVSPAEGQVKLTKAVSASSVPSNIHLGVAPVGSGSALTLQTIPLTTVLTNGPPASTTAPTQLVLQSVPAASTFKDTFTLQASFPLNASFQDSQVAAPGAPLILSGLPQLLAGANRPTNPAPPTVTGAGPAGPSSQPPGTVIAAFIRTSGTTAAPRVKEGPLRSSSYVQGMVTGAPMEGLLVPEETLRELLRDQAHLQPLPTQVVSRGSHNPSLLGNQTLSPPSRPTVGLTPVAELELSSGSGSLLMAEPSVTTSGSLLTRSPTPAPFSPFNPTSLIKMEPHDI
Chain of CRX (O43186 whole entry): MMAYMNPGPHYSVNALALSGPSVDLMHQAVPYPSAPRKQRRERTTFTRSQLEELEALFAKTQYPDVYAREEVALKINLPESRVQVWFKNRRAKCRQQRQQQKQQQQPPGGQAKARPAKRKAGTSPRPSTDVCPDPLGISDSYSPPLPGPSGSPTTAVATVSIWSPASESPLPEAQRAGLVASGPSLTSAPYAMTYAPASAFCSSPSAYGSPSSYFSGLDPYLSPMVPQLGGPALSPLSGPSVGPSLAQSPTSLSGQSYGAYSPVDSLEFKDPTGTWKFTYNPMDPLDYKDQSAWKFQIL

Turning to CTACTT, the binding signal is 2.08 fold enrichment (6-mer frequency, TF over GST control) with FEV; 1.78 fold enrichment (6-mer frequency, TF over GST control) with ETV5; 1.44 fold enrichment (6-mer frequency, TF over GST control) with HSF1; 1.89 fold enrichment (6-mer frequency, TF over GST control) with SPIC; 1.82 fold enrichment (6-mer frequency, TF over GST control) in the assay with ELF4; 1.87 fold enrichment (6-mer frequency, TF over GST control) with ELK4. Further, the binding signal was 1.84 fold enrichment (6-mer frequency, TF over GST control) with ETV2; 1.89 fold enrichment (6-mer frequency, TF over GST control) in the assay with ELF3; 1.78 fold enrichment (6-mer frequency, TF over GST control) in the assay with CRX; 1.89 fold enrichment (6-mer frequency, TF over GST control) with ETV1; 1.85 fold enrichment (6-mer frequency, TF over GST control) with ERF; 1.84 fold enrichment (6-mer frequency, TF over GST control) with ETV3L. The binding signal is 1.95 fold enrichment (6-mer frequency, TF over GST control) with ETS2; 1.79 fold enrichment (6-mer frequency, TF over GST control) in the assay with SPDEF; 1.8 fold enrichment (6-mer frequency, TF over GST control) with ETV7; 2 fold enrichment (6-mer frequency, TF over GST control) in the assay with ELF5; 1.76 fold enrichment (6-mer frequency, TF over GST control) with ETV3; 2.02 fold enrichment (6-mer frequency, TF over GST control) in the assay with ETV6.

For the origin of these results see publication PMC7862700, “An all-to-all approach to the identification of sequence-specific readers for epigenetic DNA modifications on cytosine”.
